Reference: PubChem BioAssay AID1159580 (chemical genetic matrix, 2015)
About 2,000 (36%) of roughly 5,500 compounds were called active. Inconclusive results (about 18%) are left out. Rule as the data show it: active = normalized growth mostly below about 0.91 (no sharp cut-off); inconclusive = no clear call, values can overlap the other calls; inactive = mostly above about 0.92. The list shows a part of the results.

Assay: chemical genetic growth profiling, strain panel (AID 1159580);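 also: tested at 20 µM; growth read once vehicle control cultures reached saturation at 30 °C; 1 = growth at the plate median or of vehicle wells; lower values mean less growth of the strain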
Settings: growth OD

Measured: normalized growth

C=C1C(=O)OC2CC1C(OC(C)=O)C/C(C)=C/CC/C(C)=C/CC[C@]2(C)O (stereo partly specified)
inactive: S. cerevisiae deletion strains, locus YJR043C, strain POL32, stronger effect = lower value 1.04 | S. cerevisiae deletion strains, locus YJR075W, strain HOC1, stronger effect = lower value 0.999 | S. cerevisiae deletion strains, locus YKL009W, strain mrt4, stronger effect = lower value 0.998 | S. cerevisiae deletion strains, locus YKL068W, stronger effect = lower value 1.01 | S. cerevisiae deletion strains, locus YKL085W, strain MDH1 (second series), stronger effect = lower value 0.99 | S. cerevisiae deletion strains, locus YKL085W, strain MDH1, stronger effect = lower value 0.99 | S. cerevisiae deletion strains, locus YKL160W, strain elf1, stronger effect = lower value 0.982 | S. cerevisiae deletion strains, locus YKR001C, strain vps1, stronger effect = lower value 1.02 | S. cerevisiae deletion strains, locus YKR026C, strain gcn3, stronger effect = lower value 0.997 | S. cerevisiae deletion strains, locus YKR091W, strain srl3, stronger effect = lower value 0.981 | S. cerevisiae deletion strains, locus YLL001W, strain dnm1, stronger effect = lower value 0.973 | S. cerevisiae deletion strains, locus YLL026W, stronger effect = lower value 0.987 | S. cerevisiae deletion strains, locus YLL041C, strain sdh2, stronger effect = lower value 0.993 | S. cerevisiae deletion strains, locus YLR027C, strain aat2, stronger effect = lower value 1.01 | S. cerevisiae deletion strains, locus YLR039C, strain RIC1, stronger effect = lower value 0.894 | S. cerevisiae deletion strains, locus YLR058C, strain SHM2, stronger effect = lower value 1.02 | S. cerevisiae deletion strains, locus YLR102C, strain apc9, stronger effect = lower value 1.02 | S. cerevisiae deletion strains, locus YLR221C, strain rsa3, stronger effect = lower value 1.03 | S. cerevisiae deletion strains, locus YLR258W, strain gsy2, stronger effect = lower value 1 | S. cerevisiae deletion strains, locus YLR262C, strain YPT6 (second series), stronger effect = lower value 0.916 | S. cerevisiae deletion strains, locus YLR262C, strain YPT6, stronger effect = lower value 0.858 | S. cerevisiae deletion strains, locus YLR268W, strain sec22, stronger effect = lower value 1 | S. cerevisiae deletion strains, locus YLR320W, strain mms22, stronger effect = lower value 1.03 | S. cerevisiae deletion strains, locus YLR330W, strain CHS5, stronger effect = lower value 1.03 | S. cerevisiae deletion strains, locus YLR342W, strain FKS1 (second series), stronger effect = lower value 0.993 | S. cerevisiae deletion strains, locus YLR342W, strain FKS1, stronger effect = lower value 0.995 | S. cerevisiae deletion strains, locus YLR357W, strain rsc2, stronger effect = lower value 1.02 | S. cerevisiae deletion strains, locus YLR370C, strain arc18, stronger effect = lower value 0.998 | S. cerevisiae deletion strains, locus YLR371W, strain rom2, stronger effect = lower value 1.02 | S. cerevisiae deletion strains, locus YLR384C, strain iki3, stronger effect = lower value 0.997 | S. cerevisiae deletion strains, locus YLR418C, strain cdc73, stronger effect = lower value 1.06 | S. cerevisiae deletion strains, locus YML016C, strain PPZ1, stronger effect = lower value 1.01 | S. cerevisiae deletion strains, locus YML032C, strain rad52, stronger effect = lower value 1.01 | S. cerevisiae deletion strains, locus YML120C, strain ndi1, stronger effect = lower value 0.99 | S. cerevisiae deletion strains, locus YML124C, strain tub3, stronger effect = lower value 1.01 | S. cerevisiae deletion strains, locus YMR058W, strain fet3, stronger effect = lower value 0.99 | S. cerevisiae deletion strains, locus YMR078C, strain ctf18, stronger effect = lower value 1.01 | S. cerevisiae deletion strains, locus YMR125W, strain sto1, stronger effect = lower value 0.973 | S. cerevisiae deletion strains, locus YMR129W, stronger effect = lower value 0.997 | S. cerevisiae deletion strains, locus YMR205C, strain PFK2, stronger effect = lower value 0.985 | S. cerevisiae deletion strains, locus YMR223W, strain ubp8, stronger effect = lower value 1 | S. cerevisiae deletion strains, locus YMR231W, strain pep5, stronger effect = lower value 0.976 | S. cerevisiae deletion strains, locus YMR263W, strain SAP30, stronger effect = lower value 1.01 | S. cerevisiae deletion strains, locus YMR307W, strain GAS1, stronger effect = lower value 0.977 | S. cerevisiae deletion strains, locus YNL067W, strain RPL9B, stronger effect = lower value 1.01 | S. cerevisiae deletion strains, locus YNL071W, strain lat1, stronger effect = lower value 0.996 | S. cerevisiae deletion strains, locus YNL128W, strain TEP1, stronger effect = lower value 1.03 | S. cerevisiae deletion strains, locus YNL153C, strain GIM3, stronger effect = lower value 1.04 | S. cerevisiae deletion strains, locus YNL209W, strain ssb2, stronger effect = lower value 0.991 | S. cerevisiae deletion strains, locus YNL233W, strain BNI4, stronger effect = lower value 1.02 | S. cerevisiae deletion strains, locus YNL248C, strain rpa49, stronger effect = lower value 0.988 | S. cerevisiae deletion strains, locus YNL250W, strain rad50, stronger effect = lower value 1.04 | S. cerevisiae deletion strains, locus YNL271C, strain bni1, stronger effect = lower value 1.02 | S. cerevisiae deletion strains, locus YNL298W, strain CLA4, stronger effect = lower value 1.01 | S. cerevisiae deletion strains, locus YNL307C, strain MCK1, stronger effect = lower value 1.03 | S. cerevisiae deletion strains, locus YNL322C, strain KRE1 (second series), stronger effect = lower value 1.01 | S. cerevisiae deletion strains, locus YNL322C, strain KRE1, stronger effect = lower value 1 | S. cerevisiae deletion strains, locus YNR049C, strain mso1, stronger effect = lower value 0.994 | S. cerevisiae deletion strains, locus YNR052C, strain pop2, stronger effect = lower value 1.01 | S. cerevisiae deletion strains, locus YOL012C, strain htz1 0.807 | S. cerevisiae deletion strains, locus YOL147C, strain pex11, stronger effect = lower value 1.03 | S. cerevisiae deletion strains, locus YOR001W, strain rrp6, stronger effect = lower value 1.01 | S. cerevisiae deletion strains, locus YOR061W, strain CKA2, stronger effect = lower value 1.02 | S. cerevisiae deletion strains, locus YOR069W, strain VPS5, stronger effect = lower value 1.01 | S. cerevisiae deletion strains, locus YOR070C, strain gyp1, stronger effect = lower value 0.995 | S. cerevisiae deletion strains, locus YOR080W, strain dia2, stronger effect = lower value 1.01 | S. cerevisiae deletion strains, locus YOR083W, strain WHI5, stronger effect = lower value 0.985 | S. cerevisiae deletion strains, locus YOR106W, strain vam3, stronger effect = lower value 1 | S. cerevisiae deletion strains, locus YOR136W, strain idh2, stronger effect = lower value 1.02 | S. cerevisiae deletion strains, locus YOR144C, strain elg1, stronger effect = lower value 1.02 | S. cerevisiae deletion strains, locus YOR184W, strain ser1, stronger effect = lower value 1.02 | S. cerevisiae deletion strains, locus YOR265W, strain rbl2, stronger effect = lower value 0.996 | S. cerevisiae deletion strains, locus YOR270C, strain vph1, stronger effect = lower value 0.937 | S. cerevisiae deletion strains, locus YOR290C, strain snf2, stronger effect = lower value 0.961 | S. cerevisiae deletion strains, locus YOR316C, strain cot1, stronger effect = lower value 1.01 | S. cerevisiae deletion strains, locus YPL051W, strain arl3, stronger effect = lower value 1.01 | S. cerevisiae deletion strains, locus YPL078C, strain atp4, stronger effect = lower value 0.96 | S. cerevisiae deletion strains, locus YPL106C, strain sse1, stronger effect = lower value 0.991 | S. cerevisiae deletion strains, locus YPL240C, strain hsp82, stronger effect = lower value 1 | S. cerevisiae deletion strains, locus YPL241C, strain CIN2, stronger effect = lower value 1 | S. cerevisiae deletion strains, locus YPR119W, strain clb2, stronger effect = lower value 1.01 | S. cerevisiae deletion strains, locus YPR141C, strain kar3, stronger effect = lower value 1.01 | S. cerevisiae deletion strains, locus YPR163C, strain tif3, stronger effect = lower value 1 | S. cerevisiae deletion strains, locus YPR167C, strain met16, stronger effect = lower value 1.01 | S. cerevisiae deletion strains, strain wtn01, stronger effect = lower value 1.02 | S. cerevisiae strains, strain wild type, stronger effect = lower value 1.01
